Hits are enriched below; roughly 2.8% of the tested compounds scored in any of these assays.
WRN inhibitor: qHTS for Inhibitors of WRN Helicase; Potency, µM (series often up to 114 µM), for the others: at the highest dose activity change, negative = inhibition, usual class: inhibitors; WRN helicase unwinding, fluorescent forked duplex, kinetic; 360,000 compounds, 0.46% hits; AID 651768, 2012; note: potency is the fitted concentration of half-maximal effect; % is set by controls: 0 for no effect and ±100 for the full control effect; nearly all actives have a fitted effect of over 55% in size
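Kinetic red-fluorescence monitoring (525/598 nm) tracks WRN helicase activity after 100 nM fluorophore-quencher forked duplex and 2 mM ATP are added to 20 nM enzyme pretreated 15 min at room temperature with compound.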
Pol iota inh: qHTS for Inhibitors of Polymerase Iota; 390,000 compounds, 1% hits; Potency, µM (highest dose often 115 µM), without a hit: at the highest dose activity, negative = inhibition, most hits filed as inhibitors; DNA polymerase iota (Homo sapiens), Q9UNA4; AID 588590, 2011; Pol iota fluorescent replication assay, 10 min; note: potency is the fitted concentration of half-maximal effect
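Pol iota at 10 nM preincubated 15 min with compounds at room temperature; reaction started with fluorescent substrate, 50 nM final. Fluorescence read kinetically at 0 and 10 min; buffer-only wells as negative control.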
Pol eta inh: qHTS for Inhibitors of Polymerase Eta | Potency, µM (top dose mostly 114 µM), without a hit: at the top dose activity change, negative = inhibition, most hits filed as inhibitors | AID 588591, 2011 | DNA polymerase eta (Homo sapiens), Q9Y253 | 390,000 compounds, 1.2% hits | recombinant Pol eta, fluorescent DNA replication assay; note: potency is the fitted concentration of half-maximal effect; % is set by controls: 0 for no effect and ±100 for the full control effect
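Fluorescent replication assay: 50 nM final substrate added after a 15 min room-temperature compound preincubation with 10 nM enzyme. Signal taken at 0 min and again at 10 min.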
POLB inh: qHTS Assay for Inhibitors of DNA Polymerase Beta; P06746; Pol beta primer extension/strand displacement, fluorescence kinetic; Potency, µM (titrated, usually from 114 µM), for the others: at the top dose activity change, negative = inhibition, actives largely listed as inhibitors; 340,000 compounds, 1.3% hits; note: potency is the fitted concentration of half-maximal effect; % is set by controls: 0 for no effect and ±100 for the full control effect
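Pol beta (10 nM) and compounds were preincubated 15 min at room temperature, then 50 nM substrate (final) started primer extension/strand displacement. Reads were taken at 0 and 10 min; concentration-response data were fitted to a four-parameter Hill equation.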
PI5P4K alpha inh: qHTS for Inhibitors of phosphatidylinositol 5-phosphate 4-kinase (PI5P4K); Phosphatidylinositol 5-phosphate 4-kinase type-2 alpha (Homo sapiens), P48426; PI5P4Kalpha enzyme, ADP-Glo luminescence, 60 min; active compounds read low; max response, %; 330,000 compounds, 1.2% hits; active = max response of -50% or lower; inconclusive = between -30% and -50%; inactive = -30% or higher; note: value at the top dose of about 77 µM; % is set by controls: 0 for no effect and ±100 for the full control effect
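Single end-point luminescence (ADP-Glo) quantified ADP from PI5P4Kalpha turnover; ATP 5 microM final, 1 h at RT, 0.1% CHAPS and 0.28 mM EGTA in HEPES pH 7.4.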
POLK inh: qHTS for Inhibitors of Polymerase Kappa | purified Pol kappa, fluorescent DNA synthesis assay, 10 min | Potency, µM (top dose mostly 107 µM), without a hit: at the highest dose activity, negative = inhibition, hits mostly inhibitors | DNA polymerase kappa (Homo sapiens), Q9UBT6 | 400,000 compounds, 0.53% hits; note: potency is the fitted concentration of half-maximal effect; % is set by controls: 0 for no effect and ±100 for the full control effect
Target sequence (Q9UBT6 whole entry, looked up): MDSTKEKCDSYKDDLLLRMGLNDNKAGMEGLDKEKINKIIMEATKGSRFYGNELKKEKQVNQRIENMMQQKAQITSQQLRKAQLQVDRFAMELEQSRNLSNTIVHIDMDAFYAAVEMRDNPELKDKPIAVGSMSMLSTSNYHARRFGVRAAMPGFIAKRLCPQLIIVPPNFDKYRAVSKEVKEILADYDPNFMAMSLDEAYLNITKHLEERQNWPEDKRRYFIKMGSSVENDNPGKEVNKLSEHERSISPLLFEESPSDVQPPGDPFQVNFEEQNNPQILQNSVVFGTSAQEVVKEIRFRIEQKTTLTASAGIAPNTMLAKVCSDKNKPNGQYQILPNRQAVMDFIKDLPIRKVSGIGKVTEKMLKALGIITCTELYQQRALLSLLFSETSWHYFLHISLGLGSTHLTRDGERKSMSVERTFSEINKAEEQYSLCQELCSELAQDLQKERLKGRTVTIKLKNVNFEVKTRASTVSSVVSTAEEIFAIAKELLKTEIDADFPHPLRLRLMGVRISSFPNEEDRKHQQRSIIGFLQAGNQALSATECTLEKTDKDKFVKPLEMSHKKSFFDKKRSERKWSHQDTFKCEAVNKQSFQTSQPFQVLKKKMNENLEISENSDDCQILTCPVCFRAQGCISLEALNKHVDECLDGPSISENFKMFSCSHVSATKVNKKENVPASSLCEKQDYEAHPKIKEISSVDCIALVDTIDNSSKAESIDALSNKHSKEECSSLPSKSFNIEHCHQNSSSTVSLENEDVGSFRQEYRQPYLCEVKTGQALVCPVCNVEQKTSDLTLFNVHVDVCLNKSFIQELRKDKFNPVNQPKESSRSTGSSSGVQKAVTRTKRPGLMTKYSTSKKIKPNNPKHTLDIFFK
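50 nM final substrate added after 15 min RT preincubation of 10 nM Pol kappa with compound; fluorescence read at 0 and 10 min.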
* = called active by the depositor; ? = inconclusive; nt = no result given; [ ] = remark or other dose. Unless noted, calls come from the whole dose curve; as a rule, active = well fitted curve in the direction sought with a large enough effect; inconclusive = small, poorly fitted or top-dose-only effect, or another doubt; inactive = no such curve, though single readings can be large; an effect the other way counts as inactive or inconclusive.

SMILES	WRN inhibitor	Pol iota inh	Pol eta inh	POLB inh	PI5P4K alpha inh	POLK inh
COc1cc(C)ccc1OCCOCCOc1cc(C)c(C)cc1Br	-14%[57.1 µM]	100µM*	-12%	-3%	6	-4%
CC(C)n1c(=O)[nH][nH]c1=S	56µM*	72%	-3%	1%	-103*	0%
N/C(=N\OC(=O)c1ccc(F)cc1)c1nonc1N	-15%	1%	-13%	39%	-17	0%
CCCC[C@]12Cc3ccccc3C(O1)c1c(cc(-c3ccccc3)oc1=O)O2	nt	nt	nt	3.5µM*	nt	nt
Cc1c(Cl)cccc1NC(=O)CN1C(=O)COc2ccc(S(=O)(=O)Nc3ccccc3)cc21	nt	-18%	4%	0%	nt	3%
COc1cc(OC)cc(C(=O)OCC(=O)c2cc(C)n(CC3CCCO3)c2C)c1 (centres undefined)	-4%	12%	-13%	nt	-3	-8%
CC(/C=N/NC(=O)c1ccc(Br)cc1)=C\c1ccccc1	-22%	?	-11%	22µM*	nt	1%[60.1 µM]
COc1cccc2[nH]c3ccccc3c(=O)c12	-6%	19%	?	1%	-4	-15%
CCOC(=O)N1CCc2c(sc3c2c(=O)n(-c2ccccc2)c(=O)n3CC(=O)Nc2ccc(OC)cc2OC)C1	nt	-15%	2%	13%	nt	11%
C[C@H](NC(=O)OC(C)(C)C)[C@@H](O)c1ccco1	nt	47%	nt	nt	nt	11%
COc1cc(/C=C2\C(=N)N3N=C(S(C)(=O)=O)SC3=NC2=O)ccc1OC(=O)c1cccs1	-16%	-5%	?	-3%	-24	-4%
COc1cc(Cl)c(NC2=CC(=O)C(=O)c3ccccc32)c(OC)c1	8%	?	56µM*	nt	-7	-1%
O=C1CN=C(Nc2ccccc2)N1Cc1cccs1	7%	?	-16%	19%	-2	-2%
COc1ccccc1CNC(=O)CCC1N=C2c3ccccc3N=C(SCc3ccc(Cl)cc3)N2C1=O (centres undefined)	nt	-17%	-16%	-24%	nt	2%[60.1 µM]
C=CCOC(=O)c1[nH]c2c(c1C)C(=O)CC(c1ccco1)C2 (centres undefined)	?	?	25µM*	13µM*	-61*	?
COC(=O)c1scc(-c2ccc(C)cc2)c1S(=O)(=O)Nc1ccc(OC(F)(F)F)cc1	nt	-15%	-15%	-7%	nt	-16%
Cc1ccnc(NS(=O)(=O)c2ccc(NC(=O)c3cc(-c4ccc(Br)cc4)nc4ccccc34)cc2)n1	?	45µM*	35µM*	79µM*	?	-32%
CN(CC(=O)Nc1n[nH]c(=S)s1)S(=O)(=O)c1cccc2cccnc12	0%	?	8%	-1%	-57*	1%
Cc1ccc(NC(=O)Nc2nnc(N3CCCC3)s2)c(C)c1	nt	3%	-8%	0%	nt	3%
CC1=NN(c2ccccc2)C(=O)C1=Cc1ccccc1	?	nt	-2%	nt	2	nt
CCn1c(SCC(=O)Nc2cc(OC)ccc2OC)nc2c(c1=O)SCC2	?	-1%	-8%	22µM*	0	-4%
COc1ccc(CN2C(=O)C(NC(=O)c3ccccc3OC)(C(F)(F)F)N=C2c2ccccc2)cc1 (centres undefined)	nt	11%	-10%	17%	nt	7%
CCc1nnc(NS(=O)(=O)c2ccc(N3C(=O)C4CC=C(Cl)CC4C3=O)cc2)s1 (centres undefined)	-19%[11.6 µM]	?	45µM*	27%	7	-17%
CCOc1cc(/C=C2\SC(=S)N(NC(=O)c3cccnc3)C2=O)ccc1O	56µM*	28µM*	?	?	-7	-31%
COc1ccc(-c2csc3nc(C)n(-n4cccc4)c(=O)c23)cc1	-4%	7%	-5%	-4%	-5	-8%
SMILES	WRN inhibitor	Pol iota inh	Pol eta inh	POLB inh	PI5P4K alpha inh	POLK inh
Cc1cc(C(=O)N/N=C/c2ccco2)n[nH]1	-4%	47%	-3%	-3%	-2	-4%
COc1ccc(NS(=O)(=O)c2ccc(N3CCCCS3(=O)=O)cc2)cc1Cl	nt	-8%	-18%	-17%	nt	3%[60.1 µM]
COc1ccccc1CNC(=O)c1ccc2c(c1)CCN2S(=O)(=O)c1ccc(Cl)cc1	nt	11%	-7%	29%	nt	3%
CCOc1ccc(N2CC(NC(=O)c3ccc4c(c3)OCO4)CC2=O)cc1 (centres undefined)	nt	4%	1%	2%	nt	-6%[60.1 µM]
CC(=O)c1ccc(NC(=O)CSc2ccc(-c3sc(C)nc3C)nn2)cc1	2%	?	-7%	20µM*	-9	-18%
Cc1cc2nc(-c3cccnc3SCC(=O)NCc3ccco3)[nH]c2cc1C	-17%	7%	-19%	50µM*	nt	-3%
CCCCCCC(=O)N(O)C1CC(=O)N(c2ccc(Cl)cc2)C1=O (centres undefined)	79µM*	-2%	-8%	-14%	-26	3%
O=C(NCCc1csc(-c2cccc(F)c2)n1)c1cccs1	nt	28%	-18%	1%	nt	-4%[60.1 µM]
O=S1(=O)NC(=NCC(c2ccco2)N2CCCCC2)c2ccccc21 (centres undefined)	-5%	-17%	2%	23%	0	-4%
CC(C)C(NC(=O)c1ccccc1Br)c1ccccc1 (centres undefined)	-3%	43%	-1%	-8%	5	3%
CCCN(CCC)CCCNC(=O)Cn1cnc2onc(-c3ccc(F)cc3)c2c1=O	nt	16%	-10%	-17%	nt	-6%
Cc1cccc2c(C(O)c3c[nH]c4c(C)cccc34)c[nH]c12	nt	-19%	nt	nt	nt	-33%
Cn1c2c(c(=O)n(C)c1=O)C(c1ccccc1C(F)(F)F)CC(=O)N2 (centres undefined)	nt	7%	-12%	11%	nt	4%
COc1ccccc1/C=C/C=N/n1c(-c2cc(-c3ccccc3)n[nH]2)n[nH]c1=S	?	25%	-17%	?	-52*	1%
C[N+]1(CC(=O)c2ccc(I)cc2)CCCc2ccccc21 (centres undefined)	nt	2%	nt	nt	nt	-7%
O=C(N/N=C/c1c[nH]c2ccccc12)c1ccc(O)c(O)c1	?	?	?	45µM*	?	?
COC(=O)c1ccc(CSc2nnc(NC(=O)C3CC(=O)N(c4ccc5c(c4)OCCO5)C3)s2)cc1 (centres undefined)	-31%	?	?	28µM*	?	-28%
COc1ccc2c(c1)c[n+](C)c1c3cc(OC)c(OC)cc3ccc21	0%	nt	nt	nt	3	nt
Cc1ccccc1Nc1c(-c2ccc(Cl)s2)nc2c(C)cccn12	nt	-39%	-15%	11µM*	nt	-24%
CCC(C)Oc1ccc(/C=C/c2[nH]c(=O)[nH]c(=O)c2[N+](=O)[O-])cc1OC (centres undefined)	4%	?	-20%	4%	-58*	-4%
COc1ccccc1Oc1nc2c(c(=O)n(Cc3ccccc3F)c(=O)n2C)n1C	7%	-1%	-10%	18µM*	2	9%
Nc1ccc(O)c2c(=O)cc(-c3ccccc3Cl)oc12	-12%	-19%	-12%	22µM*	-1	-11%

Screening data deposited in PubChem BioAssay by National Center for Advancing Translational Sciences (NCATS).
